Reference: article PMC4336329 (PLoS ONE, 2015)
About 14,000 (4.5%) of roughly 310,000 compounds showed an effect of 50% or more. The effect is printed as a negative number. The sample holds strong results, similar compounds and a random draw of the others, so the mix is not that of the screen.

Target: human ether-à-go-go-related gene (hERG) potassium channel (human, UniProt Q12809)
Test: primary screen, population patch clamp on CHO cells stably expressing hERG; higher = less effect of the substance
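Further: peak tail current of the secondary pulse compared with the same well before compound.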

Chain of human ether-à-go-go-related gene (hERG) potassium channel (Q12809 whole entry, looked up): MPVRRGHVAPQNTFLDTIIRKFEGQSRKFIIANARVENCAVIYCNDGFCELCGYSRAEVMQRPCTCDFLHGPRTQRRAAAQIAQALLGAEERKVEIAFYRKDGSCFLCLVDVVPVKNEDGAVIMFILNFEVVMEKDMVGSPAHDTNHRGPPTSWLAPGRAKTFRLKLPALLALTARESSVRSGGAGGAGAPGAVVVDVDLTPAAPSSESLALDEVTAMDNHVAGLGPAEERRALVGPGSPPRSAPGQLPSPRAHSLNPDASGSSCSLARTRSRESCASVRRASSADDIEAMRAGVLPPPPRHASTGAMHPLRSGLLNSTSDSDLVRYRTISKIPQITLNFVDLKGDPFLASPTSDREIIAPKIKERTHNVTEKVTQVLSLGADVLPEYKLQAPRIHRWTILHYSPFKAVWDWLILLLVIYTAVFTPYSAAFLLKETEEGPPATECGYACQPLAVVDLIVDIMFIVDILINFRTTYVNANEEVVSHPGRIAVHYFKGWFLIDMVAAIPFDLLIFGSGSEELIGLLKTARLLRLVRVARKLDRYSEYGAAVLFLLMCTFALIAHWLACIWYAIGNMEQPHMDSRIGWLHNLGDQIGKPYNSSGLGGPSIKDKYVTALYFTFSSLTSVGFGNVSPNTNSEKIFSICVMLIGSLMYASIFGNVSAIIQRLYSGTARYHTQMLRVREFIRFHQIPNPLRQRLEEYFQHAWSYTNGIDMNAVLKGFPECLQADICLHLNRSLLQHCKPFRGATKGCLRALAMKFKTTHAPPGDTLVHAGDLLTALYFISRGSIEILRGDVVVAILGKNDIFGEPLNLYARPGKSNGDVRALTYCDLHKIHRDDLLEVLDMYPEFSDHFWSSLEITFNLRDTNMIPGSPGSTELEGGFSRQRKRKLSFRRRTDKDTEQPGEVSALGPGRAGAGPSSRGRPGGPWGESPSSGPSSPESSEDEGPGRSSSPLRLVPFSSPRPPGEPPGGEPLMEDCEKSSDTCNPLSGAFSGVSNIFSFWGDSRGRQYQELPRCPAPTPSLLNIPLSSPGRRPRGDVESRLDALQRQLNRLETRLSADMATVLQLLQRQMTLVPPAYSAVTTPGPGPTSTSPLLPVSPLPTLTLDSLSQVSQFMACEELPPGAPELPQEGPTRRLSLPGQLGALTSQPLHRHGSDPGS

Row | SMILES | hERG current change (%, negative = inhibition) at 10uM
1 | FC(F)(F)c1ccccc1NC(=S)N1CCN(c2ccccn2)CC1 | 5.12%
2 | Cc1cc(C)cc(NC(=O)N2CCC(C(=O)c3ccc(F)cc3)CC2)c1 | -77.7%
3 | CCS(=O)(=O)c1nc(S(=O)(=O)c2ccc(Cl)cc2)c(N2CCCC2)s1 | 10.5%
4 | Cc1cc(C)n(C(=O)CCC2COc3ccccc3O2)n1 (stereo not drawn) | -76.6%
5 | CC(=O)n1cc([C@@H]2C=C(C(=O)NCc3ccccc3)O[C@H](OCc3ccc(CO)cc3)C2)c2ccccc21 | -26.6%
6 | CCOc1ccc(C(=O)NCC(=O)OCc2c(C)noc2C)cc1OCC | 23.2%
7 | COc1ccc(NC(=O)c2oc3ccccc3c2NC(=O)C(C)(C)C)cc1 | 11.3%
8 | CC(=O)N1CCc2cc(S(=O)(=O)NCCC(=O)NC3CCCc4ccccc43)ccc21 (stereo not drawn) | 2.54%
9 | O=C(O)Cn1nnc(-c2ccc(OCc3ccccc3)cc2)n1 | 23.9%
10 | CCOc1ncccc1C(=O)N(CC)CC(=O)NCc1ccc(Cl)cc1 | 1.69%
11 | COc1ccc(-n2c(C)c(C)c3c(NCCCO)ncnc32)cc1 | -14.3%
12 | CC1CCN(c2ccc3c(c2)S(=O)(=O)c2ccccc2C3=O)CC1 | 7.82%
13 | Cc1cnc(C(=O)OCC(=O)N2CCN(S(=O)(=O)c3ccc(Cl)cc3)CC2)cn1 | 4.81%
14 | Cc1[nH]nc(Nc2ccc(O)cc2)c1[N+](=O)[O-] | 23.6%
15 | CC1=C(C)C(=O)N(C(C)CCc2ccccc2)C1=O (stereo not drawn) | 4.9%
16 | CCOc1ccc(N/C(SC)=C(/C#N)C(N)=O)cc1 | 4.98%
17 | CC1CC(C)CN(C(=O)c2ccc3ccccc3c2)C1 (stereo not drawn) | -19.2%
18 | O/N=C1\CCSc2ccc(F)cc21 | -6.52%
19 | O=C(Cn1ccc2ccccc2c1=O)N1CCN(Cc2ccc3c(c2)OCO3)CC1 | -14.8%
20 | CSCCC(=O)N1CCCC(N(C)CCc2ccccc2)C1 (stereo not drawn) | -56.8%
21 | N#Cc1ccsc1NC(=O)c1ccc(Cl)c([N+](=O)[O-])c1 | 21%
22 | O=C(c1ccc(-c2ccccc2)cc1)N1CCN(c2ncccn2)CC1 | -5.92%
23 | CCN(CC)CCCOC(=O)C(c1ccccc1)c1ccccc1.Cl | -56.5%
24 | COCc1ccc(C(=O)N2CCCC(Nc3ccc(C(C)C)cc3)C2)o1 (stereo not drawn) | -0.274%

Row | SMILES | hERG current change (%, negative = inhibition) at 10uM
25 | Cc1cccn2c(=O)c3cc(C(=O)NC4CCCC4)c(=N)n(C4CCCCC4)c3nc12 | -80.7%
26 | CCOc1ccc(NCc2cccn2-c2nnc(N3CCC(C(=O)NCCCN4CCCCC4C)CC3)s2)cc1 (stereo not drawn) | -53.8%
27 | Cc1nc2cc(NC(=O)N3CCCC3)ccc2n1C | -1.21%
28 | NS(=O)(=O)c1ccc(CCNC(=O)CNCCc2ccccc2)cc1 | 16.2%
29 | O=C(Nc1ccnn1C1CCN(Cc2ccccc2OC(F)F)CC1)c1cccc(F)c1 | -52.4%
30 | COC(=O)CN1C(=O)COc2ccc(S(=O)(=O)N3CCCCCC3)cc21 | -7.44%
31 | CCCOc1ccc(N2C(=O)CC(N3CCN(c4ccc([N+](=O)[O-])cc4)CC3)C2=O)cc1 (stereo not drawn) | -73.8%
32 | CN(C)CCN(C(=O)CN1C(=O)c2ccccc2C1=O)c1nc2cc3c(cc2s1)OCO3.Cl | -57%
33 | CC(=O)O.CC1(C)CC(=O)C2=C(C1)NC1=C(C(=O)c3ccccc31)C2c1cc([N+](=O)[O-])ccc1O (stereo not drawn) | -37.1%
34 | CC[n+]1c(SC)ccc2cc(OC)ccc21.[O-][Cl+3]([O-])([O-])[O-] | -10.6%
35 | CC(=O)Nc1nc(N)n(-c2ccccc2)n1 | 3.2%
36 | O=C(Nc1cccc(F)c1)NC1CC2CCCC(C1)N2C1CC1 (stereo not drawn) | -8.34%
37 | Cc1ccccc1CCN1CCCC(CN(C)CC(C)(C)C)C1 (stereo not drawn) | 8.88%
38 | Cc1nonc1OCCN1CCN(c2ccc([N+](=O)[O-])cc2)CC1 | -98.3%
39 | CS(=O)(=O)c1ccc(-c2cc(Br)sc2-c2ccc(F)cc2)cc1 | 16.4%
40 | O=C(c1cccnc1)N1N=C(c2cccs2)CC1c1ccc(F)cc1 (stereo not drawn) | -34.7%
41 | CC(C)c1ccc(NC(=O)CNC(=O)Cn2ccc3ccccc3c2=O)cc1 | 16.7%
42 | Cc1c(Cl)cccc1NC(=O)CSc1nc(=O)n(CCCN2CCOCC2)c2c1CCC2 | -47.1%
43 | Cc1ccc(C2=CC(=O)C[C@H](c3ccc(Cl)cc3)C2)cc1 | 8.09%
44 | c1ccc(-c2nc3ccccn3c2NCc2ccc3c(c2)OCO3)cc1 | -36.1%
45 | CC(=O)N1CCc2cc(S(=O)(=O)Nc3ccc(C)cc3)ccc21 | 16.9%
46 | Cc1cc(NC(=O)CN2C(=O)NC(c3ccccc3)(c3ccc(C)c(C)c3)C2=O)no1 (stereo not drawn) | -48.5%
47 | CCn1c(=N)c(C(=O)NCCCOC)cc2c(=O)n3cccc(C)c3nc21 | -61.4%
48 | O=C(CN(C(=O)CCC(=O)Nc1ccccn1)c1ccc2c(c1)OCCO2)NCCc1ccccc1 | 2.29%
